# Compound activity as filed in PubChem BioAssay.
# Most compounds without a hit are left out; they make up all but 3.6% or so of the library.
# LGR2 antag: blocks bursicon-induced cAMP signaling via Drosophila LGR2; HEK293 LGR2, CRE-luciferase, bursicon-stimulated, 4 h; inhibition, % at 9.99 µM; hit rate 0.35% among 380,000;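 active = drop in luminescence signal, shown as inhibition above about 50% in the replicate tests, limit read from the data, passing the limit was not always enough; inconclusive = probably only some replicates passing the limit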;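 note: agonist challenge used bursicon conditioned medium at about half maximal strength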
# CF NFkB inh: inhibitors of cystic fibrosis induced NF-kB | KKLEB NF-kB-GFP reporter, PAF-induced, GFP fluorescence overnight | inhibition, % at 5 µM | AID 588850 | hit rate 0.86% among 360,000;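 active = at least 50% inhibition at 5 µM, scaled per plate between neutral and stimulator controls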;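 note: PAF is a Pseudomonas aeruginosa culture filtrate used as stimulus; plate controls were PAF-stimulated DMSO wells for no effect and unstimulated DMSO wells for full effect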
# HSP90 refold inh: blocks HSP90-mediated luciferase refolding in reticulocyte lysate; Rabbit reticulocyte lysate, luciferase refolding luminescence, 3 h; inhibition, % at 5.6 µM; hit rate 0.91% among 290,000;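 active = inhibition above the screen-wide mean plus 3 SD, computed separately per campaign, cut at about 16% in these data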;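 note: 0% = DMSO wells and 100% = 60 µM geldanamycin wells; inhibitors lower the luminescence because luciferase stays unfolded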
# Mdm2 MdmX PPI: inhibitors of human Mdm2/MdmX interaction; hit rate 3% among 330,000; inhibition, % at 8 µM; SaOS-2 split-luciferase Mdm2/MdmX complementation, luminescence; AID 485346; O15151+Q00987;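 active = inhibition of at least 50% at 8 µM in the primary screen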
# Target sequence (O15151 whole entry, looked up): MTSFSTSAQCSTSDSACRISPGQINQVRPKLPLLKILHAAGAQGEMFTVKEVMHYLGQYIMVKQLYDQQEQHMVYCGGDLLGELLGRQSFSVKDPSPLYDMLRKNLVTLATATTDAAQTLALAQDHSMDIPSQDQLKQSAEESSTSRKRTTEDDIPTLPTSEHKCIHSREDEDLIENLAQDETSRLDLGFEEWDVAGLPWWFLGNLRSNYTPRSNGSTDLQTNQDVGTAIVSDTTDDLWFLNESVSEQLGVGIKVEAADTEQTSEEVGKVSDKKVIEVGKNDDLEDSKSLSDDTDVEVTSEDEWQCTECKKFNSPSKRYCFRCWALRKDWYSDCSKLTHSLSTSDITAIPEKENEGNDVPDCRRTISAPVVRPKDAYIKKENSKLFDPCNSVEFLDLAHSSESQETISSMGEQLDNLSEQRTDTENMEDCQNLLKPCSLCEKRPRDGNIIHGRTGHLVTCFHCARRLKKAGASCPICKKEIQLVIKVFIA
# Target sequence (Q00987 whole entry, looked up): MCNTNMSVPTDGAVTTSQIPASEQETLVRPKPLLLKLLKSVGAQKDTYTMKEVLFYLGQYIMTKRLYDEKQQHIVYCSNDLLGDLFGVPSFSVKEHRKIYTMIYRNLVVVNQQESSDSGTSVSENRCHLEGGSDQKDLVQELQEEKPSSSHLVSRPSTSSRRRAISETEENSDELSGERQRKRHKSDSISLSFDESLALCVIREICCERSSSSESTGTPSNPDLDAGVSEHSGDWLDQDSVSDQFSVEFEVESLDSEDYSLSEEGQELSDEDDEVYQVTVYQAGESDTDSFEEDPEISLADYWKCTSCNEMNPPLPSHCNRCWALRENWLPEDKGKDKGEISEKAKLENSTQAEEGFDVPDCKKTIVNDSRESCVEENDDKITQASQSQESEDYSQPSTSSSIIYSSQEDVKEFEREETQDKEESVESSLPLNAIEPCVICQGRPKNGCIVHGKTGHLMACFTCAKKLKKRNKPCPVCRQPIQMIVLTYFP
# Peg3 prom inh: Peg3 promoter activity inhibition; AID 588405; HeLa PEG-Prom luciferase reporter, luminescence, overnight; inhibition, % at 20 µM; hit rate 1.7% among 360,000;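 active = inhibition of at least 50% at 20 µM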
# KKLEB tox: counter-screen for CF NF-kB inhibitors: cytotoxicity. KKLEB CF airway cells viability, ATPlite luminescence, overnight; active compounds read low; cells stimulated with P. aeruginosa culture filtrate. activity change (cytotoxicity), % at 5 µM. hit rate 0.36% among 360,000. AID 602141;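 active = corrected activity change at or below -50% at 5 µM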
# Active calls of the source: *; ? = inconclusive; . = no result given.
SMILES,LGR2 antag,CF NFkB inh,HSP90 refold inh,Mdm2 MdmX PPI,Peg3 prom inh,KKLEB tox
COc1ccc(S(=O)(=O)N2CCCCCC2)cc1C(=O)OCc1cccc(OC)c1OC,5,22,.,18,51*,-7
COc1cc(/C=C(/C(=O)c2cccs2)c2nc3ccccc3[nH]2)ccc1O,.,34,5,49,103*,-2
CCOc1ccc(-c2cc(C(=O)N3CCN(c4ccccn4)CC3)c3ccccc3n2)cc1,22,2,0,-29,-57,-68*
CCOC(=O)CSc1ccc(C(=O)N2CCN(C)CC2)cc1[N+](=O)[O-],19,-7,-1,-1,104*,4
O=S1(=O)c2ccc(Br)cc2N2CCC[C@@H]2CN1Cc1ccc(Cl)cc1,9,29,.,.,24,-28
CCCC#Cc1ccc([C@@H]2[C@H](C#N)N(C(=O)C3CC3)[C@H]2CO)cc1,6,.,.,.,.,.
COc1ccc(C/C(C)=N/NC(=S)Nc2ccc(C(C)C)cc2)cc1,-17,-18,-1,-11,-37,9
CNc1nc(N/N=C/c2cc([N+](=O)[O-])ccc2F)nc(Nc2ccccc2)n1,12,39,.,.,20,-16
COc1ccccc1CNc1nc(NCc2ccc(NC(C)=O)cc2)c2sccc2n1,7,-27,.,.,72*,-20
O=C(/C=C/c1ccccc1[N+](=O)[O-])c1ccc(F)cc1,35,6,6,18,107*,3
COc1ccc(C=O)cc1Cn1c(C)cc(C)c(C#N)c1=O,-18,9,5,3,51*,-3
CC(C)c1nc(NCc2ccccc2)c(C#N)c2c1CCCC2,.,-4,-3,42,8,-5
Cc1nn(C)c(C)c1NC(=O)CSc1nc(-c2ccccc2Cl)nc2c1cnn2-c1ccccc1,.,29,0,24,65*,-12
COc1ccc(C(C[N+](=O)[O-])C2(c3ccc(OC)c(OC)c3)C(=O)c3ccccc3C2=O)cc1 (configuration not stated),.,45,1,.,102*,-14
Cc1cc(CSc2ccccc2)ccc1NC(=O)c1ccc(Cl)c([N+](=O)[O-])c1,.,25,-3,34,64*,-15
COc1ccc(CC(N)c2csc(NC(=O)c3ccccc3)n2)cc1 (configuration not stated),9,11,.,.,11,-6
COCCNC(=O)C[C@@H]1CC[C@@H]2[C@H](COc3ccc(NC(=O)c4cnccn4)cc3C(=O)N2C)O1,-2,.,.,.,.,.
Cn1cnc(S(=O)(=O)N[C@H]2CC[C@@H](CC(=O)NCC3CCCCC3)O[C@H]2CO)c1,7,.,.,.,.,.
O=C(Nc1ccc(N2CCCCC2)cc1)c1ccccc1,.,-5,28*,-20,-75,-12
O=C(CN(c1ccc(Br)cc1)S(=O)(=O)c1ccc(Cl)c([N+](=O)[O-])c1)NCCc1ccccc1,29,-27,-2,34,65*,-8
CO[C@@H]1CN(C)C(=O)c2cc(NC(=O)c3ccccc3F)ccc2OC[C@H](C)N(C(C)=O)C[C@H]1C,-9,.,.,.,.,.
O=c1cc(-c2ccccc2)oc2ccc3ccccc3c12,101*,-67,.,.,43,-67*
COc1ccccc1NC(=O)N[C@@H]1CC[C@H](CCNC(=O)Cc2ccccn2)O[C@H]1CO,22,.,.,.,.,.
CCOc1ccc(S(=O)(=O)NC(C)(C)C)cc1-c1nc2c(C(C)(C)C)nn(C)c2c(=O)[nH]1,-2,1,-1,42,53*,-4
COCCn1c(SCC(=O)Nc2ccccc2C)nc2c(oc3ccccc32)c1=O,4,-7,-1,-5,35,5
COC(=O)c1cn(C(=O)c2ccccc2Cl)c2ccccc12,3,-11,-1,19,17,-11
CC(C)NC(=O)N(C)C[C@@H]1Oc2ccc(NS(=O)(=O)c3cccs3)cc2C(=O)N([C@H](C)CO)C[C@H]1C,11,.,.,.,.,.
O=C(C[C@@H]1CC[C@H](NC(=O)C2CCC2)[C@@H](CO)O1)NCc1ccccc1Cl,-1,.,.,.,.,.
O=C(CCS(=O)(=O)c1ccc(Br)cc1)NCc1cccs1,11,2,17*,14,-3,-1
CC(C)C(=O)OC/C(O)=C(\C#N)c1nc2ccccc2[nH]1,20,3,3,13,6,4
